Our source for the cell viability values is the supplement of paper PMC10981050.

Where “and” joins values, the source holds several entries; their conditions need not be identical. Identical values can stand only once. Counter-ions that a name gives are not always drawn.

This assay relates to K562. Description: cell viability relative to vehicle control; higher = less cytotoxic. The note with it: 10 µM; SRSF2 genotype: SRSF2 P95H/wt. Put shortly:
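Mutant clones made by CRISPR editing and their isogenic wild-type counterparts, from four leukaemia lines, were exposed to a single 10 µM dose of each library compound for 48 h. The supernatant was then removed and CellTiter-Glo luminescence was read. Viability was reported as percent of the on-plate vehicle control.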
Take `C#Cc1cccc(Nc2ncnc3cc(OCCOC)c(OCCO)cc23)c1` [OSI-420 (Desmethyl Erlotinib)]: the cell viability is 43.5% and 54.3%.

Regarding `O=C(O)Cc1ccccc1Nc1c(Cl)cccc1Cl` [Diclofenac Sodium], the cell viability is 94.9% and 97.8%.

As for `CC[C@H](C)C(=O)O[C@H]1C[C@@H](C)C=C2C=C[C@H](C)[C@H](CC[C@@H]3C[C@@H](O)CC(=O)O3)[C@H]21` [Lovastatin (Mevacor)], the cell viability is 86.3% and 96.8%.

As for `Clc1ccc2c(c1)CCc1cccnc1C2=C1CCNCC1` [Desloratadine], the cell viability is 90.9% and 102%.

For the compound `CNCCCC12CCC(c3ccccc31)c1ccccc12` [Maprotiline hydrochloride], the cell viability is 76.7% and 74.8%.

With `NC(=O)OCC(COC(N)=O)c1ccccc1` [Felbamate], the cell viability is 93% and 95%.

Turning to `CCN(CC)CCOCCOC(=O)C1(c2ccccc2)CCCC1` [Pentoxyverine Citrate], the cell viability is 98.4% and 105%.

For the compound `Cn1cc(C2=C(c3ccc(Cl)cc3Cl)C(=O)NC2=O)c2ccccc21`, the cell viability is 97.9% and 94.8%.

For `Clc1ccc(C(Cn2ccnc2)OCc2ccc(Sc3ccccc3)cc2)c(Cl)c1` (stereo not given) [Fenticonazole nitrate], the cell viability was 76.5% and 67.7%.

As for `CC1(C)CCC(CN2CCN(c3ccc(C(=O)NS(=O)(=O)c4ccc(NCC5CCOCC5)c([N+](=O)[O-])c4)c(Oc4cnc5[nH]ccc5c4)c3)CC2)=C(c2ccc(Cl)cc2)C1` [Venetoclax (ABT-199, GDC-0199)], the cell viability was 79% and 81.2%.

As to `C[N+]1(C)CCCC1C(=O)[O-]` (stereo not given) [Stachydrine], the cell viability was 99.9% and 99.1%.

As for `CC1(C)[C@@H](O[C@H]2O[C@H](C(=O)O)[C@@H](O)[C@H](O)[C@H]2O[C@@H]2O[C@H](C(=O)O)[C@@H](O)[C@H](O)[C@H]2O)CC[C@]2(C)[C@H]3C(=O)C=C4[C@@H]5C[C@@](C)(C(=O)O)CC[C@]5(C)CC[C@@]4(C)[C@]3(C)CC[C@@H]12` [Dipotassium glycyrrhizinate], the cell viability is 105% and 104%.

With `C[C@H](NC(=O)CCc1nc2ccccc2c(=O)[nH]1)c1ccccc1`, the cell viability was determined as 103%.

Turning to `N#CC(=Cc1cn(-c2ccccc2)c2ccccc12)C(=O)O`, the cell viability was 111% and 90.4%.

For `COc1cc2nc(N3CCN(C(=O)C4CCCO4)CC3)nc(N)c2cc1OC` (stereo not given) [Terazosin HCl], the cell viability is 97.7% and 96.9%.

As for `C[C@@H]1CC(=O)NN=C1c1ccc(NN=C(C#N)C#N)cc1` [Levosimendan], the cell viability was 92.4% and 105%.

As to `Cn1c(-c2ccccc2C(F)(F)F)nnc1C12CCC(c3noc(C4CC(F)(F)C4)n3)(CC1)CC2`, the cell viability is 87.3% and 92.5%.

For the compound `CCCCCCCCCCCCCCCC(=O)OCC(O)C1OC(=O)C(O)=C1O` [L-Ascorbyl 6-palmitate], the cell viability was 103% and 102%.

`OC[C@H]1O[C@@H](Oc2ccc(O)cc2)[C@H](O)[C@@H](O)[C@@H]1O` [Arbutin (Uva, p-Arbutin)]: the cell viability was 104% and 97.2%.

Take `CC[C@H](C)C(=O)O[C@H]1C[C@H](O)C=C2C=C[C@H](C)[C@H](CC[C@@H](O)C[C@@H](O)CC(=O)O)[C@H]21` [Pravastatin sodium]: the cell viability was 103% and 97.3%.

As for `C[C@H]1CNC(=O)c2cnn3ccc(nc23)N[C@H](C)c2cc(F)ccc2O1`, the cell viability is 14.4% and 36.7%.

Turning to `COc1cc2c(cc1OC(C)C)[C@H](c1ccc(Cl)cc1)N(c1ccc(N(C)C[C@H]3CC[C@H](N4CCN(C)C(=O)C4)CC3)cc1)C(=O)C2`, the cell viability is 68.8% and 72.1%.

Consider `CSCC[C@H](NC(=O)[C@H](CC(C)C)NC(=O)[C@H](Cc1c[nH]c2ccccc12)NC(=O)[C@H](CCC(N)=O)NC(=O)[C@@H](NC(=O)[C@H](Cc1ccccc1)NC(=O)[C@H](CC(=O)O)NC(=O)[C@H](CCC(N)=O)NC(=O)[C@H](C)NC(=O)[C@H](CCCNC(=N)N)NC(=O)[C@H](CCCNC(=N)N)NC(=O)[C@H](CO)NC(=O)[C@H](CC(=O)O)NC(=O)[C@H](CC(C)C)NC(=O)[C@H](Cc1ccc(O)cc1)NC(=O)[C@H](CCCCN)NC(=O)[C@H](CO)NC(=O)[C@H](Cc1ccc(O)cc1)NC(=O)[C@H](CC(=O)O)NC(=O)[C@H](CO)NC(=O)[C@@H](NC(=O)[C@H](Cc1ccccc1)NC(=O)[C@@H](NC(=O)CNC(=O)[C@H](CCC(N)=O)NC(=O)[C@H](CO)NC(=O)[C@@H](N)Cc1cnc[nH]1)[C@@H](C)O)[C@@H](C)O)C(C)C)C(=O)N[C@@H](CC(N)=O)C(=O)N[C@H](C(=O)O)[C@@H](C)O` [Glucagon HCl], for which the cell viability is 113% and 109%.

Consider `CC(=O)O[C@]1(C)CC[C@@]23C[C@H]1C(C)(C)[C@@H]2CC[C@H]3C` [Cedryl acetate], for which the cell viability was 102% and 105%.

For `OC(CN1CCN(c2cccc(Cl)c2)CC1)C(c1ccccc1)c1ccccc1` (stereo not given), the cell viability is 84.9% and 91.9%.

Take `C[C@@H]1O[C@@H](OC[C@H]2O[C@@H](Oc3c(-c4ccc(O)c(O)c4)oc4cc(O)cc(O)c4c3=O)[C@H](O)[C@@H](O)[C@@H]2O)[C@H](O)[C@H](O)[C@H]1O` [Rutin (Rutoside)]: the cell viability was 106% and 105%.

Regarding `CC(C)(F)C[C@H](N[C@@H](c1ccc(-c2ccc(S(C)(=O)=O)cc2)cc1)C(F)(F)F)C(=O)NC1(C#N)CC1` [Odanacatib (MK 0822)], the cell viability was 98.7% and 103%.

In the case of `CCCCCCCCCCCCCCCc1cccc(O)c1C(=O)O` [Anacardic Acid], the cell viability is 88.9% and 86.6%.

For `Cc1ccc(NC(=O)Nc2cc(C(F)(F)F)ccc2F)cc1Nc1ccc2c(c1)NC(=O)/C2=C\c1ccc[nH]1`, the cell viability is 75.2% and 70.9%.

As for `COc1ccc(/C=C/C(=O)C2(C(=O)/C=C/c3ccc(OC)c(OC)c3)CCCCC2)cc1OC`, the cell viability is 5.82% and 13.9%.

Regarding `Cc1ccc(C)c(OCCCC(C)(C)C(=O)O)c1` [Gemfibrozil (Lopid)], the cell viability is 108% and 109%.

As to `NC(=O)c1cccc(-c2cccc(OC(=O)NC3CCCCC3)c2)c1`, the cell viability is 95.8% and 91.2%.

With `NC(=O)c1noc([C@H](CCCC2CCCCC2)CC(=O)NO)n1`, the cell viability was 92.1% and 88.7%.

For the compound `COC(=O)Nc1nc2cc([S+]([O-])c3ccccc3)ccc2[nH]1` (stereo not given) [Oxfendazole], the cell viability was 50.5% and 57.7%.

Take `Cc1cnc(C(=O)NCCc2ccc(S(=O)(=O)NC(=O)NC3CCCCC3)cc2)cn1` [Glipizide (Glucotrol)]: the cell viability was 93.8% and 94.9%.

`CC(C)c1nc(N(C)S(C)(=O)=O)nc(-c2ccc(F)cc2)c1/C=C/[C@@H](O)C[C@@H](O)CC(=O)O` [Rosuvastatin Calcium]: the cell viability is 103% and 107%.

Regarding `COc1ccc(-c2coc3cc(O)ccc3c2=O)cc1` [Formononetin (Formononetol)], the cell viability was 93.6% and 91.7%.

On to `COc1ccc(OC)c(C2C(C#N)=C(N)Oc3n[nH]c(-c4ccc5ccccc5c4)c32)c1` (stereo not given), for which the cell viability is 104% and 111%.

`CCN1C(=O)CNc2ncc(-c3ccc(-c4nc[nH]n4)nc3C)nc21`: the cell viability was 13.8% and 18.5%.

Consider `CN(C)c1ccc2nc3c(C(=O)O)cc(=O)c(O)c-3oc2c1` [Gallocyanine], for which the cell viability is 84.7% and 76.8%.

The cell viability is a read-out of living cells in per cent, often relative to untreated cells.
